PubChem BioAssay (NCI)
This is part of a sample that, as a whole, favours compounds with a hit. Of some 83,000 tested, about 20% had one in any assay.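 A percent growth of 40 corresponds to 60% growth inhibition; 0 means no net growth; -100 means all cells died. Active threshold: below 10.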 Values without a mark were called inactive. Activity calls are given as the source filed them.

Test system: ACHN renal
Experiment: NCI-60 one-dose screen, 48 h (100 = growth as untreated, 0 = no growth, -100 = all killed)
Details: 10 µM unless noted

| Structure (SMILES) | growth |
| --- | --- |
| O=C1/C(=C\c2ccc[nH]2)c2ccccc2N1c1ccccc1 | 92.2% |
| CN1C(=O)N(C)C2C1NN=c1s/c(=C\c3ccc([N+](=O)[O-])cc3)c(=O)n12 (centres undefined) | 53.6% |
| CNCCNc1nc2ccccc2c2c(=O)c3cccc(C)c3sc12 | -29.9% (active) |
| CCCCN1CCN(c2ccc3nc(-c4ccc5nc(-c6ccc(C(F)(F)F)cc6)[nH]c5c4)[nH]c3c2)CC1 | -99.5% (active) |
| COc1ccc(C2=C(c3cccc(OC)c3)C(=O)c3ccc(C)nc3C2=O)cc1 | 33.6% |
| CC(C)C[C@H](C(=O)N[C@@H](C)C(N)=O)N1CC=CCN(O)S1(=O)=O | 94.7% [5 µM] |
| CN1C(=O)N(C)C2Nn3c(s/c(=C\c4ccc(Cl)cc4Cl)c3=O)=NC21 (centres undefined) | 56.6% |
| COc1ccc(/C=c2\sc3n(c2=O)NC2C(N=3)N(C)C(=O)N2C)cc1 (centres undefined) | 105% |
| COC(=O)c1c2c(c(C)[n+]([O-])c1C)C(=O)C=C(NCc1ccccc1)C2=O | -29.5% (active) |
| N#C/C(=C\c1c(-c2ccccc2)[nH]c2ccccc12)S(=O)(=O)c1ccccc1 | 59.4% |
| CCN1C(=O)N(CC)C2C1NN=c1s/c(=C3\C(=O)N(CC(C)(C)C)c4ccccc43)c(=O)n12 (centres undefined) | 40.7% |
| CCCCCCCCCCCCCCn1cc(C2=C(c3coc4ccc(OC)cc34)C(=O)NC2=O)c2ccccc21 | 102% |
| Cc1cccc2c(=O)c3c(sc12)c(NCCN)nc1ccccc13 | -97.6% (active) |
| COc1cc(/C=C2\Oc3cc(OCCCN4CCCC4)ccc3C2=O)cc(OC)c1 | -45.4% (active) |
| O=C(CN1C=NC2C(N3CCOCC3)=NC=NC21)c1ccc(Br)cc1 (centres undefined) | 103% |
| NC(CCc1nc2ccccc2c(=O)[nH]1)C(=O)O (centres undefined) | 113% |
| CN1CCN(Cc2ccc(NC(=O)c3[nH]ncc3Nc3cc(OC4CCCC4)ncn3)cc2)CC1 | 8.8% (active) |
| COc1cc2nc(-c3cnc(N(C)C)nc3)nc(NC3CCN(Cc4ccccc4)CC3)c2cc1OC | -100% (active) |
| CCN1C(=O)N(c2ccccc2)C2NN=c3s/c(=C4\C(=O)N(C(C)C)c5ccccc54)c(=O)n3C21 (centres undefined) | 37.1% |
| CC(C)c1ccc(S(=O)(=O)NC(=O)NC2CCCC2)cc1 | 103% |
| COc1ccc(C2C3=C(COC3=O)N(CCO)c3cc4c(cc32)OCCO4)cc1 (centres undefined) | 96.5% |
| Cc1ccc2nc(NC(=O)CSC(=S)N3CCN(c4ccccc4)CC3)sc2c1 | 100% |
| O=C1N=c2ccccc2=C1c1sc(=Nc2ccccc2)n(Nc2ccccc2)c1O | 109% |
| CN1C(=O)N(C)C2(c3ccccc3)n3c(s/c(=C\c4ccccc4)c3=O)=NNC12c1ccccc1 (centres undefined) | 95% |
| Cn1c(/C=C(\C#N)c2ccccc2)nc2c(N3CCOCC3)nc(Cl)nc21 | -96.2% (active) |
| O=C(CN1C=NC2C(N3CCOCC3)=NC=NC21)c1cccc2ccccc12 (centres undefined) | 97.8% |

Test system: CAKI-1 renal
Experiment: as above
Details: 10 µM unless noted

| Structure (SMILES) | growth |
| --- | --- |
| O=C1/C(=C\c2ccc[nH]2)c2ccccc2N1c1ccccc1 | 92% |
| CC[C@@H](C)[C@H](NC(=O)Cn1cc(CNC(=O)[C@@H](NC(=O)OCc2ccccc2)C(C)C)nn1)C(=O)O | 88.4% |
| CN1C(=O)N(C)C2C1NN=c1s/c(=C\c3ccc([N+](=O)[O-])cc3)c(=O)n12 (centres undefined) | 40.2% |
| CNCCNc1nc2ccccc2c2c(=O)c3cccc(C)c3sc12 | 17.9% |
| CCCCN1CCN(c2ccc3nc(-c4ccc5nc(-c6ccc(C(F)(F)F)cc6)[nH]c5c4)[nH]c3c2)CC1 | -77.1% (active) |
| CC[C@H](C)[C@@H](C(=O)OC)n1cc(CNC(=O)[C@@H](Cc2ccccc2)NC(=O)OCc2ccccc2)nn1 | 83.4% |
| COc1ccc(C2=C(c3cccc(OC)c3)C(=O)c3ccc(C)nc3C2=O)cc1 | 34.2% |
| CC(C)C[C@H](C(=O)N[C@@H](C)C(N)=O)N1CC=CCN(O)S1(=O)=O | 115% [5 µM] |
| CN1C(=O)N(C)C2Nn3c(s/c(=C\c4ccc(Cl)cc4Cl)c3=O)=NC21 (centres undefined) | 48.4% |
| COc1ccc(/C=c2\sc3n(c2=O)NC2C(N=3)N(C)C(=O)N2C)cc1 (centres undefined) | 85% |
| COC(=O)c1c2c(c(C)[n+]([O-])c1C)C(=O)C=C(NCc1ccccc1)C2=O | 3.56% (active) |
| N#C/C(=C\c1c(-c2ccccc2)[nH]c2ccccc12)S(=O)(=O)c1ccccc1 | 41.5% |
| CCN1C(=O)N(CC)C2C1NN=c1s/c(=C3\C(=O)N(CC(C)(C)C)c4ccccc43)c(=O)n12 (centres undefined) | 38.5% |
| CCCCCCCCCCCCCCn1cc(C2=C(c3coc4ccc(OC)cc34)C(=O)NC2=O)c2ccccc21 | 88.8% |
| O=c1c(-c2nc3ccccc3[nH]2)cc2ccccc2n1Cc1cn(Cc2ccccc2Cl)nn1 | 77.4% |
| COc1c(B(O)O)cccc1-c1nc2ccc3n[nH]c(F)c3c2c2c1CCCC2 | 0.82% (active) |
| O=C(CSc1nc2ccccc2c(=O)n1-c1ccccc1)Nc1ccc(C(=O)/C=C/c2ccc(Cl)cc2)cc1 | 97.8% |
| Cc1cccc2c(=O)c3c(sc12)c(NCCN)nc1ccccc13 | -58.4% (active) |
| O=c1cc(-c2ccccc2)oc2cc(OCc3cn(Cc4ccc(F)cc4)nn3)cc(OCc3cn(Cc4ccc(F)cc4)nn3)c12 | 54.6% |

| Structure (SMILES) | growth |
| --- | --- |
| COc1cc(/C=C2\Oc3cc(OCCCN4CCCC4)ccc3C2=O)cc(OC)c1 | 58.6% |
| Nc1no[n+]([O-])c1-c1nnc2c(n1)-c1ccccc1C2=O | 72.4% |
| Cc1nc2ccccc2c(/C=C/c2ccccc2)c1C(=O)/C=C/c1ccc(Cl)cc1 | 12.6% |
| O=C(CN1C=NC2C(N3CCOCC3)=NC=NC21)c1ccc(Br)cc1 (centres undefined) | 85.4% |
| COc1ccc(/C=C/C(=O)c2c(C)nc3ccccc3c2/C=C/c2ccccc2)cc1O | 52.6% |
| NC(CCc1nc2ccccc2c(=O)[nH]1)C(=O)O (centres undefined) | 87.5% |
| CN1CCN(Cc2ccc(NC(=O)c3[nH]ncc3Nc3cc(OC4CCCC4)ncn3)cc2)CC1 | 19.2% |
| COc1ccc(C2=Nn3c(NN)nnc3SC2)cc1 | 89.7% |
| COc1cc2nc(-c3cnc(N(C)C)nc3)nc(NC3CCN(Cc4ccccc4)CC3)c2cc1OC | -90.9% (active) |
| CCN1C(=O)N(c2ccccc2)C2NN=c3s/c(=C4\C(=O)N(C(C)C)c5ccccc54)c(=O)n3C21 (centres undefined) | 49.1% |
| CC(C)c1ccc(S(=O)(=O)NC(=O)NC2CCCC2)cc1 | 96.7% |
| COc1cc2nc(NC3CCC3)nc(NC3CCN(C(C)C)CC3)c2cc1OC | 92.2% |
| COc1ccc(C2C3=C(COC3=O)N(CCO)c3cc4c(cc32)OCCO4)cc1 (centres undefined) | 80.8% |
| NC(=O)CSc1nc(-c2ccc(F)cc2)cc(-c2ccco2)n1 | 85.7% |
| O=C1N=c2ccccc2=C1c1sc(=Nc2ccccc2)n(Nc2ccccc2)c1O | 37.2% |
| CN1C(=O)N(C)C2(c3ccccc3)n3c(s/c(=C\c4ccccc4)c3=O)=NNC12c1ccccc1 (centres undefined) | 84.5% |
| Cn1c(/C=C(\C#N)c2ccccc2)nc2c(N3CCOCC3)nc(Cl)nc21 | -96.9% (active) |
| O=C(CN1C=NC2C(N3CCOCC3)=NC=NC21)c1cccc2ccccc12 (centres undefined) | 73.1% |
| O=c1c2cccc(F)c2sc2c(N3CCNCC3)nc3ccccc3c12 | 39.4% |
